Bioassay records as filed in PubChem.
RGS7-Gao – regulators of human RGS7-Galphao interaction; P09471; Multiplexed bead flow cytometry, RGS7-Galphao binding; actives lie on both sides; binding response (% of control), % at 10 µM; 220,000 compounds, 0.35% hits; in the data active means binding response below about 49% or above about 150%; inconclusive means no clear call, values can overlap the other calls; inactive means in between;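 further: fluorescent Galphao held in activated GDP-AlF4 state binding bead-coupled RGS7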
GSH fluor – GSH bead compound fluorescence profile | fluorescence (KMESF) at 10 µM | 190,000 compounds, 0.25% hits | GSH beads flow cytometry, compound fluorescence 488/530 nm; active compounds read high; in the data active means fluorescence above about 89;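 further: glutathione beads carrying GST-tagged Bcl family fusion proteins plus one bare bead set; values are compound well signal with DMSO vehicle wells as background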
RGS8-Gao reg – modulates binding of RGS8 to human Galphao. P09471. multiplexed bead flow cytometry; actives lie on both sides. response (percent of control binding), % at 10 µM. 220,000 compounds, 0.34% hits; in the data active means response below about 60% or above about 140%; inactive means in between;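 further: Galphao activated as the GDP aluminium fluoride complex binding bead-coupled RGS8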
RGS4-Gao reg – human RGS4-Galphao interaction regulation | 220,000 compounds, 0.33% hits | Multiplexed bead flow cytometry, RGS4-Galphao binding; actives lie on both sides | AID 1415 | binding response (% of control), % at 10 µM | P09471; in the data active means binding response below about 49% or above about 150%; inactive means in between;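 further: fluorescent Galphao activated with aluminum fluoride binding bead-coupled RGS4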
RGS16-Gao HTS – modulates binding between human RGS16 and Galphao | O15492+P09471 | bead-based flow cytometry RGS16-Galphao binding, fluorescence; actives lie on both sides | binding response (% of control), % at 10 µM | 220,000 compounds, 0.38% hits | AID 1441; call rule not given here;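 further: Galphao activated by GDP with aluminum fluoride before binding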
Target sequence (O15492 whole entry, looked up): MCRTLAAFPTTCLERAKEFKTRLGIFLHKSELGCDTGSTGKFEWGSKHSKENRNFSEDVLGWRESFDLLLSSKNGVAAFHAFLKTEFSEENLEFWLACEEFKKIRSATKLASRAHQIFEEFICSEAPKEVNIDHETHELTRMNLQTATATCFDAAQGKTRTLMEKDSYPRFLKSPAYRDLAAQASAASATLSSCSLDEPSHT
Target sequence (P09471 whole entry, looked up): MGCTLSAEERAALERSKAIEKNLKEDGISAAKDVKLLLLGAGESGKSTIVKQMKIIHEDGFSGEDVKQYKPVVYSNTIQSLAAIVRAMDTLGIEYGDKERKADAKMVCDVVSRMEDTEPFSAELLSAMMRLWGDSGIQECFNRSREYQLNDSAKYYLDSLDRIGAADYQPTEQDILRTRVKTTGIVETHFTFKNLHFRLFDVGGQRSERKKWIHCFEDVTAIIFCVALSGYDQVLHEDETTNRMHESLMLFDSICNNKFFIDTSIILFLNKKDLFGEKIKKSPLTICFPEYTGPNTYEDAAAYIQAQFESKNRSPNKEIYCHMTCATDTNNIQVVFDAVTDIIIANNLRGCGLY
Avidin fluor – compound fluoresces at 488/530 nm on avidin beads; fluorescence (KMESF) at 10 µM; compound fluorescence 488/530 nm, flow cytometry; active compounds read high; 220,000 compounds, 0.38% hits; AID 1775; in the data active means fluorescence above about 47
The depositor's hits bear a star; ? = inconclusive; . = no result given; [ ] = dose if it differs, or a comment. The list is not random: actives were taken first. Their share in the collection is about 1.2%.

SMILES	RGS7-Gao	GSH fluor	RGS8-Gao reg	RGS4-Gao reg	RGS16-Gao HTS	Avidin fluor
Cc1nc2ccc(NC(=O)N(C)c3ccccc3)cc2s1	102	17	102	101	105	3
O=C1c2ccncc2C(=O)N1CO	-10*	11	8.6*	-31*	-20*	-3
CC(=O)Nc1cc2c(=O)n(Cc3ccccc3)c(C)nc2cc1N1CCOCC1	113	37	102	107	105	52*
CC1(C)CC(=O)C(C=NCCN2CCN(C(=O)CCl)CC2)=C(O)C1	?	.	101	101	101	3
S=c1cnc2ccccc2[nH]1	118	18	109	109	105	5
Cc1cccc(C)c1NC(=S)N1CC(C)OC(C)C1 (configuration not stated)	?	.	102	101	103	8
NC(=O)C1CCCN(C(=O)c2ccc(Cl)cc2)C1 (configuration not stated)	98	39	98	97	99	9
O=c1cc(-c2ccccc2F)oc2ccccc12	94	18	98	97	94	6
CCC(CC)C(=O)NN(C(=O)c1ccncc1)C1CC(=O)N(c2ccccc2)C1=O (configuration not stated)	?	.	102	98	98	6
O=C(OCC(=O)N1CCN(C(=O)c2ccco2)CC1)C1=COCCO1	138	31	91	94	90	82*
O=C(COC(=O)/C=C/c1cccs1)Nc1ccc2ccccc2c1	133	12	93	69	95	68*
O=C(CN1CCN(C(=O)C2COc3ccccc3O2)CC1)Nc1ccccc1 (configuration not stated)	?	.	87	59	83	4
Cc1ccc(-c2csc(NC(=O)C3=NN(C4CCS(=O)(=O)C4)C(=O)CC3)n2)cc1 (configuration not stated)	?	.	94	88	92	6
CCCn1cc(S(=O)(=O)CC(=O)Nc2ccc(OC)cc2OC)c2ccccc21	92	130*	95	84	93	5
FC(F)(F)c1ccnc(NCc2ccco2)n1	?	.	102	103	106	7
COc1ccc(CCNC(=O)c2cc(-c3cc(C)c(C)cc3O)n[nH]2)cc1OC	132	22	97	109	105	90*
Nn1c(-c2ccccc2Cl)nnc1-c1ccccc1Cl	113	102*	106	119	108	8
CCOC(=S)NC(=O)c1sc2ccccc2c1Cl	103	17	105	103	112	9
O=C(c1cc([N+](=O)[O-])ccc1N1CCOCC1)N1CCOCC1	98	9	89	96	70	1
COc1cc(N2CCCC2)c(OC)cc1/C=c1/sc2nc3ccccc3n2c1=O	138	61	105	140	165	63*
CCCSc1nc2c(cnn2-c2ccccc2)c(=O)n1N	?	.	97	98	99	7
CN1CCN(c2ccc(Cl)cc2NC(=O)c2nn(-c3ccccc3)c(=O)c3ccccc23)CC1	95	92*	102	104	104	12
C=CCn1c(COc2ccccc2)nnc1SC(C)C(=O)N/N=C/c1cc(Cl)ccc1O (configuration not stated)	88	28	90	93	92	17
CCOC(=O)C1CCCN(C(=O)COC(=O)C2=COCCO2)C1 (configuration not stated)	119	12	99	104	103	71*
CCOc1ccccc1C(=O)NC(CO)C(=O)O (configuration not stated)	102	271*	101	104	106	6
SMILES	RGS7-Gao	GSH fluor	RGS8-Gao reg	RGS4-Gao reg	RGS16-Gao HTS	Avidin fluor
CC1(C)C(CSc2nc3ccccc3[nH]2)C1(Cl)Cl (configuration not stated)	99	10	101	103	97	9
CS(=O)(=O)N(CC(=O)Nc1ccc2c(c1)OCCO2)Cc1ccccc1	98	55	101	101	98	7
COC(=O)c1ccc(-c2ccc(C(=O)N3CCCN(C)CC3)cc2)cc1	103	256*	101	104	109	6
O=C(O)c1cc(NCc2ccccc2C(F)(F)F)ccc1N1CCOCC1	112	21	96	98	89	52*
CCOc1ccc(C(=O)Nc2cc(-c3nc4ccccc4[nH]3)ccc2C)cc1[N+](=O)[O-]	120	26	97	110	92	65*
Cc1ccc(-c2noc(CCC(=O)NCCN3CCc4ccccc4C3)n2)cc1	103	19	101	99	100	38
Cc1ccc(-n2c3nc(=O)[nH]c(=O)c-3cc3cc([N+](=O)[O-])ccc32)cc1	118	12	102	104	109	55*
NC(=O)NC(=O)COC(=O)c1cccc(S(=O)(=O)N2CCCCCC2)c1	?	.	96	98	95	13
CSCC[C@H](NC(=O)OC(C)(C)C)c1nnc(SCC=C(C)C)o1	101	267*	100	100	101	8
CC(=O)NC12CC3CC(C1)CC(C(=O)OCC(=O)Nc1ncc(Cl)c(C)c1Cl)(C3)C2	102	262*	100	98	96	8
CCOC(=O)Cc1csc(NC(=O)NC2(C(F)(F)F)Oc3cc(Cl)c(Cl)cc3O2)n1	97	35	98	97	97	12
CC(C)C(OC(=O)c1cc2sccc2n1C)C(=O)NCC1CCCO1 (configuration not stated)	115	254*	118	114	155	7
COc1ccccc1NC(=O)Cc1cccs1	99	25	99	99	101	13
Cc1ccc(S(=O)(=O)N(C)C)cc1NC(=O)c1ccncc1	102	15	99	103	101	11
O=C(CSc1nc2ccc([N+](=O)[O-])cc2[nH]1)NCCc1ccccc1	124	15	101	103	105	61*
Cc1ccsc1C(=O)OC1CCOC1=O (configuration not stated)	89	271*	96	94	97	7
CCOCCCNC(=O)CSc1ccccc1	104	37	99	98	97	51*
Cc1nc2ncnn2c(N2CCN(C(c3ccccc3)c3ccccc3)CC2)c1C	100	17	104	102	100	24
O=C(NCCCN1CCOCC1)/C(=C/c1cccnc1)NC(=O)c1ccccc1	102	71	104	102	100	11
COc1ccc(CCNC(=O)/C=C/c2cc(OC)c(OC)c(OC)c2)cc1OC	?	15	97	119	99	73*
CC(C)c1ccccc1OCCCCCNCCO	109	23	100	105	105	48*
